PfHsp90 yeast 2 – growth inhibition of yeast expressing Plasmodium Hsp90 | S. cerevisiae expressing PfHsp90, BacTiter-Glo ATP, 48 h; yeast lacking PDR1 and PDR3 efflux regulators | 0.32% of 310,000 active | inhibition, % at 9.4 µM;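 active means every replicate shows inhibition above about 80%, whatever the replicate mean, limit read from the data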;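 further: 0% = DMSO neutral controls and 100% = 20 µM radicicol positive controls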
tim23-1 inh – growth inhibitors of tim23-1 mutant yeast; S. cerevisiae tim23-1 growth, BacTiter-Glo luminescence, 24 h; inhibition, % at 20 µM; 1.3% of 330,000 active;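 active means growth inhibition of the mutant yeast at or above 50%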;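 further: temperature-sensitive mutant grown at 25 °C; plate controls were DMSO-treated mutant yeast for no effect and medium wells lacking yeast for full effect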
tim10-1 inh – growth inhibitors of tim10-1 mutant yeast. S. cerevisiae tim10-1 ts strain growth, BacTiter-Glo, 24 h. inhibition, % at 20 µM. 2.2% of 330,000 active. AID 463190;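 active means inhibition of at least 40%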;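 further: mutant grown at 25 °C; 0% = DMSO wells with yeast and 100% = wells holding no yeast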
TIM10 inh – growth inhibitors of TIM10 yeast strain. 1.4% of 330,000 active. inhibition, % at 10 µM. S. cerevisiae TIM10 strain growth, BacTiter-Glo luminescence, 24 h;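 active means inhibition of 40% or more at the single tested concentration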;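 further: wild-type TIM10 isogenic control strain grown at permissive 25 °C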
B2AR ag – activates human beta-2 adrenergic receptor causing internalization; P07550; Am2.2-beta2AR cells, FAP receptor internalization, flow cytometry; response, % (test concentration not listed); 0.43% of 340,000 active; AID 504454;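 active means response above a set limit, near 3 SD of response in nonfluorescent compounds, cut at about 42% in these data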
Target sequence (P07550 whole entry, looked up): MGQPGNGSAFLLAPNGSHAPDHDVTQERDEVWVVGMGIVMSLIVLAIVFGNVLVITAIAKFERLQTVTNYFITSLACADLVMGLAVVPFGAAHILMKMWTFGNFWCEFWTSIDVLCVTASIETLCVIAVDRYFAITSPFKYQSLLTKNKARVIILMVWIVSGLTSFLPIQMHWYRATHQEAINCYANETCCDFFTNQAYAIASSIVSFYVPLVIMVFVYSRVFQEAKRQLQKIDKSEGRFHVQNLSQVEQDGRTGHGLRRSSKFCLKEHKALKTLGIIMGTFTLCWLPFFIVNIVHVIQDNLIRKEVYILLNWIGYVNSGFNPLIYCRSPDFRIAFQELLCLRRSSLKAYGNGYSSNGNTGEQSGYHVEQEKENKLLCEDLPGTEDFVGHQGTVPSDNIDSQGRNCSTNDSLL
tim10-1 conf – confirmation of tim10-1 mutant yeast growth inhibitors | S. cerevisiae tim10-1 ts strain growth, BacTiter-Glo, 24 h | inhibition, % at 20 µM | 56% of 7,400 active | shares compounds with tim10-1 inh;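 active means inhibition of yeast growth at or above a set limit in either of two repeat tests at 20 µM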;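 further: tim10-1 mutant grown at permissive 25 °C to find synthetic lethal compounds; 0% = DMSO yeast wells and 100% = medium wells without yeast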
Starred values were filed as active, the others as inactive; . = no result given. Most compounds without a hit are left out; they make up all but 3.8% or so of the library.

SMILES | PfHsp90 yeast 2 | tim23-1 inh | tim10-1 inh | TIM10 inh | B2AR ag | tim10-1 conf
O=C(Nc1cccc(Cl)c1)c1csc(-c2ccccc2)n1 | -8 | 32 | 44* | 22 | 1 | 9
Cc1ccccc1C(=O)Oc1cc(N)n(S(=O)(=O)c2ccccc2)n1 | -7 | 22 | 48* | 31 | -4 | 27
O=C(Cc1ccc(Cl)cc1)Nc1ncc([N+](=O)[O-])s1 | -39 | . | . | . | 1 | .
COc1ccccc1-c1nnc(Sc2nc([N+](=O)[O-])nn2C)o1 | . | 44 | 48* | 35 | -1 | 42*
CC(=O)OCCc1[nH]c2ccccc2c1C | -18 | -2 | -5 | -2 | 7 | .
N#CC(C#N)=CC1=C2OC(c3ccccc3)=CC(c3ccccc3)=C2CCC1 | -18 | 43 | 48* | 23 | 4 | 13
Cc1ccc(-c2nc(SC(C)C(=O)N3CCCC3)n[nH]2)cc1 (stereo not given) | -5 | 2 | 7 | 12 | 2 | .
COc1ccc(C(NC(C)=O)c2cc(Cl)c3cccnc3c2O)cc1OC (stereo not given) | -28 | 19 | 40* | 16 | 0 | 29
COc1ccc(C(=O)C2CCCN(S(=O)(=O)c3ccc(C(C)=O)cc3)C2)c(C)c1 (stereo not given) | 0 | 40 | 38 | 7 | -7 | .
CCOC(=O)c1cnc2cc3c(cn2c1=O)CCCC3 | 11 | 1 | -4 | 4 | -8 | .
Cc1ccc(C)c(Nc2cc(C)nc(-c3ccccc3O)n2)c1 | 7 | 50 | 26 | 39 | -4 | .
Cc1ccc(S(=O)(=O)N2CCCCC2)cc1C(=O)OC(C)C(=O)NCC1CCCCC1 (stereo not given) | . | 9 | 15 | 7 | 10 | .
Cc1ccnc(NC(=O)COC(=O)C2COc3ccccc3O2)n1 (stereo not given) | . | -3 | 64* | -3 | 1 | 10
Cn1c(/C=C/c2ccc(Br)cc2)c([N+](=O)[O-])c(=O)n(C)c1=O | -48 | 30 | 42* | 23 | 27 | 25
C=CCOC(=O)N1CCC2CC1c1cc(-c3cccc(C)c3)ccc12 (stereo not given) | -8 | . | . | . | 3 | .
CCCCCCCCCCCCCCC(O)C[N+](C)(CCO)CCO (stereo not given) | 10 | . | . | . | 1 | .
CC(C)n1c(-c2ccco2)csc1=Nc1cccnc1 | 16 | 35 | 49* | 18 | -1 | 32*
Cc1c(C(=O)N2CCC(C)CC2)oc2ccc3c(c12)C(O)CC1(CCCCC1)O3 (stereo not given) | -139 | 45 | 49* | 15 | -6 | 14
COc1ccc(Cn2c(/C=C/c3ccccc3)nc3ccccc32)cc1 | . | 36 | 46* | 34 | -6 | 24
O=C(COC(=O)c1ccc([N+](=O)[O-])s1)Nc1ccc(Cl)cn1 | -18 | -146 | 24 | 39 | 10 | .
N#CC(C#N)=Cc1cc2ccccc2nc1N1CCOCC1 | -31 | 49 | 44* | 26 | 14 | 21
N/C(=N\OC(=O)CCC1CCCC1)c1ccccc1 | 7 | 46 | 52* | 35 | -2 | 44*
CCC(=O)NC(c1ccc(OC)c(OC)c1)c1cc(Cl)c2cccnc2c1O (stereo not given) | -35 | . | . | . | 5 | .
CC(C)C(c1nnnn1C1CCCCC1)N1CCCc2ccccc21 (stereo not given) | -19 | 18 | 44* | 26 | -3 | 29
O=C1CC(SCc2nc3ccccc3[nH]2)C(=O)N1c1ccc(F)c(Cl)c1 (stereo not given) | 15 | 21 | 54* | 35 | -3 | 42*
SMILES | PfHsp90 yeast 2 | tim23-1 inh | tim10-1 inh | TIM10 inh | B2AR ag | tim10-1 conf
FC(F)C(F)(F)C(F)(F)C(F)(F)c1cc(-c2ccccc2)n[nH]1 | -30 | 47 | 48* | 39 | 1 | 30*
CS(=O)(=O)c1ccc(-c2sc3ccccc3c2C(=O)NCCCN2CCOCC2)cc1 | -11 | -9 | -3 | -11 | 11 | .
CCOCCCN(C(=O)c1snc(C(N)=O)c1N)C(C(=O)NCCC(C)C)c1ccc(Cl)cc1 (stereo not given) | -9 | 16 | 11 | 10 | -2 | .
CN(C1CCCCC1)S(=O)(=O)c1ccc(NC(=O)c2ccco2)cc1 | -14 | 42 | 44* | 11 | -5 | 29*
CCCCn1c(N)c(N(CCC(C)C)C(=O)C2CC(=O)N(CCc3ccc(OC)c(OC)c3)C2)c(=O)[nH]c1=O (stereo not given) | -8 | 1 | 11 | 10 | -5 | .
CCNC(=S)N/N=C/c1c(Cl)cccc1Cl | 4 | 19 | 41* | 21 | 6 | 22
CCOc1ccc(N2C=Nc3ccc(OCC)cc3C2)cc1 | 26 | 33 | 42* | -1 | -6 | 25
Cc1ccc(NC(=O)c2ncn(CC(=O)NCC(C)c3ccccc3)n2)cc1C (stereo not given) | -6 | 24 | 1 | -18 | 0 | .
COc1ccccc1N1CCNC(C)C1=O (stereo not given) | -15 | 9 | -3 | -4 | 6 | .
CC(C)CC(=O)Nc1cccc(-c2csc(-c3ccccc3)n2)c1 | . | 38 | 32 | 26 | -6 | .
CCN(C(=O)c1cccnc1SC)C12CC3CC(CC(C3)C1)C2 | -9 | 42 | 19 | 22 | 8 | .
CCCCCC(=O)NNC(=S)NC(=O)c1ccccc1[N+](=O)[O-] | . | 7 | 43* | 18 | 2 | 26
Cc1nc2cc(C(=O)N3c4ccccc4CC3C)ccc2s1 (stereo not given) | 3 | 31 | 43* | 8 | -10 | 9
O=C(c1cccc(-c2ccccc2)c1)N1CC[C@@H](N2CCC(O)CC2)[C@H](O)C1 | 8 | 2 | -13 | -6 | -1 | .
COc1ccc(-c2csc(NC(=O)c3ccccc3OC)c2C(=O)O)cc1OC | 9 | -6 | -32 | -8 | 8 | .
CCN(CC)CCOC(=O)c1ccc(NC(=O)/C=C/c2cccs2)cc1 | -23 | 0 | 15 | -3 | -10 | .
Cc1ccccc1-n1nnnc1SCC(=O)NNC(=O)c1ccc(NC(=O)CC#N)cc1 | -6 | 9 | 7 | 7 | -3 | .
CSc1nc(N)nc2c1ncn2Cc1ccccc1 | -3 | . | . | . | -8 | .
O=C(Nc1nc(-c2ccccc2)cs1)c1ccccc1NS(=O)(=O)c1ccc(F)cc1 | 103* | 7 | -27 | -84 | 16 | .
CNc1nc2sc3c(c2c(=O)n1C)CC(C)(C)SC3 | -5 | 8 | 32 | 26 | -10 | .
Cc1cccc(NC(=S)NC(=O)/C=C/c2ccco2)c1 | -20 | 21 | 4 | -26 | 1 | .
O/N=C/c1ccc(OCc2ccccc2F)c(Cl)c1 | -21 | 38 | 41* | 4 | 0 | 11
